# Source: PubChem BioAssay (NCI)
# Compounds without any hit were thinned out: in the full panel of roughly 79,000, 15% have a hit. A number with no mark means an inactive call. Active and inactive are the calls of the source. Rule as the data show it: active = growth inhibition above about 70%; inactive = the rest.
# Key:
# [1] = NCI Yeast Anticancer Drug Screen. Data for the rad50 strain (AID 155);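 also: 0% = growth of vehicle-only cultures of the same strain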; conditions: S. cerevisiae rad50 strain growth inhibition, stronger effect = higher value
# Method in brief: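 Inhibition values express reduced yeast growth in compound-treated cultures relative to vehicle-treated controls.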
# [2] = NCI Yeast Anticancer Drug Screen. Data for the mec2-1 strain (AID 157); conditions: S. cerevisiae mec2-1 strain, stronger effect = higher value
# Method in brief: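 Strain: mec2-1 (DNA repair/cell cycle alteration). Compound exposure, then growth measured; inhibition expressed relative to vehicle.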
# [3] = NCI Yeast Anticancer Drug Screen. Data for the sgs1 mgt1 strain (AID 161);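 also: 0% = growth of cultures given vehicle only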; conditions: S. cerevisiae sgs1 mgt1 strain, stronger effect = higher value
# Method in brief: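 Test agents were incubated with a DNA-repair-mutant yeast strain. Growth was then read and compared against vehicle-treated controls.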
# [4] = NCI Yeast Anticancer Drug Screen. Data for the cln2 rad14 strain (AID 165);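 also: 0% = growth equal to vehicle treated cultures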; conditions: S. cerevisiae cln2 rad14 strain, stronger effect = higher value
# Method in brief: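 Compounds are applied to the cln2 rad14 yeast strain, and growth is then compared with that of vehicle-treated cultures to give inhibition.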
# [5] = NCI Yeast Anticancer Drug Screen. Data for the bub3 strain (AID 167); conditions: S. cerevisiae bub3 mutant strain, stronger effect = higher value
# Method in brief: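 Steps: expose the mutant yeast strain to compound; grow alongside vehicle-treated cultures; measure growth; express inhibition against the vehicle cultures.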
# [6] = NCI Yeast Anticancer Drug Screen. Data for the mlh1 rad18 strain (AID 175); conditions: S. cerevisiae mlh1 rad18 strain growth inhibition, stronger effect = higher value
# Method in brief: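 Read-out is yeast growth inhibition, calculated against vehicle-only controls. The compound was applied to a strain engineered with DNA damage repair alterations.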
# [7] = at 5.0 µM (retest, dose inferred, filed as 0.5)
# [8] = at 50.0 µM (retest, dose inferred, filed as 5.0)
SMILES,"growth inhibition [1, 7]","growth inhibition [1, 8]",growth inhibition ([1]; at 50.0 µM),"growth inhibition [2, 7]","growth inhibition [2, 8]",growth inhibition ([2]; at 50.0 µM),"growth inhibition [3, 7]","growth inhibition [3, 8]",growth inhibition ([3]; at 50.0 µM),"growth inhibition [4, 7]","growth inhibition [4, 8]",growth inhibition ([4]; at 50.0 µM),"growth inhibition [5, 7]","growth inhibition [5, 8]",growth inhibition ([5]; at 50.0 µM),"growth inhibition [6, 7]","growth inhibition [6, 8]",growth inhibition ([6]; at 50.0 µM)
O=C(O)c1cc(Cc2ccc(O)c(C(=O)O)c2)ccc1O (tested in a mixture with another compound),92% (active),32%,42.6%,76% (active),4%,26.7%,40%,48%,85% (active),31%,41%,14.1%,33%,36%,72.7% (active),87% (active),36%,74.4% (active)
O=C([O-])C(F)(F)C(F)(F)F.[C-]#[O+].[C-]#[O+].[C-]#[O+].[C-]#[O+].[C-]#[O+].[Re],15%,15%,83.7% (active),13%,13%,92% (active),12%,12%,90.7% (active),12%,12%,68.5%,-4%,-4%,91.5% (active),10%,10%,44%
NNc1ccccc1,13%,97% (active),98.6% (active),1%,95% (active),97.3% (active),3%,98% (active),98.8% (active),0%,96% (active),96.8% (active),9%,98% (active),96.2% (active),15%,98% (active),98.6% (active)
CC(=O)[O][Hg][c]1ccc(N)[c]([Hg][O]C(C)=O)c1,99% (active),98% (active),99.5% (active),99% (active),99% (active),99.5% (active),99% (active),99% (active),99.5% (active),99% (active),98% (active),98.7% (active),99% (active),99% (active),99.2% (active),99% (active),99% (active),99.1% (active)
CC(=O)[C-](Cl)C(C)=O.CC(=O)[C-](Cl)C(C)=O.CC(=O)[C-](Cl)C(C)=O.[Ru+3],16%,98% (active),34.6%,15%,99% (active),84.8% (active),16%,99% (active),53.8%,8%,99% (active),-1.7%,-1%,99% (active),-17.4%,6%,99% (active),76.8% (active)
[Cl][Sn]([CH2]c1ccccc1)([CH2]c1ccccc1)[CH2]c1ccccc1,99% (active),98% (active),99% (active),100% (active),99% (active),99.2% (active),100% (active),99% (active),99.3% (active),99% (active),98% (active),98.7% (active),99% (active),99% (active),98.5% (active),99% (active),99% (active),99% (active)
CCOC(=O)C1C(O)=C(P(=O)(C2=C(O)C(C(=O)OCC)C(c3ccc(OC(C)=O)cc3)C(C(=O)O)C2=O)N(CCCl)CCCl)C(=O)C(C(=O)O)C1c1ccc(OC(C)=O)cc1 (configuration not stated),16%,86% (active),45.6%,1%,85% (active),71.8% (active),11%,95% (active),52%,-5%,73% (active),66.2%,-4%,90% (active),54.4%,20%,92% (active),61.2%
[O-][n+]1onc2c1-c1nonc1CC2,21%,9%,-33.5%,-16%,-6%,5.65%,4%,22%,-10.3%,8%,21%,16%,6%,19%,-3.95%,-2%,11%,1.15%
c1ccc(C(c2ccccc2)c2cccnc2)cc1,61%,97% (active),89.2% (active),59%,98% (active),91.2% (active),16%,98% (active),91.6% (active),55%,97% (active),88.9% (active),52%,98% (active),91.7% (active),54%,100% (active),90.8% (active)
